In PubChem BioAssay AID720708 (National Center for Advancing Translational Sciences (NCATS), 2013):
About 660 (0.18%) of roughly 360,000 compounds were called active. Another 2% or so got no clear call; they are omitted. The call rests on the fitted dose curve; in most records, active means well fitted inhibition curve with a large enough effect; inconclusive means small, poorly fitted or top-dose-only effect; inactive means no such curve, though single readings can be large or run the other way. The entries come from a sample that favours actives as a whole.

Target: Rap guanine nucleotide exchange factor 4 (Homo sapiens) (UniProt Q8WZA2)
Sequence (Q8WZA2 whole entry, looked up): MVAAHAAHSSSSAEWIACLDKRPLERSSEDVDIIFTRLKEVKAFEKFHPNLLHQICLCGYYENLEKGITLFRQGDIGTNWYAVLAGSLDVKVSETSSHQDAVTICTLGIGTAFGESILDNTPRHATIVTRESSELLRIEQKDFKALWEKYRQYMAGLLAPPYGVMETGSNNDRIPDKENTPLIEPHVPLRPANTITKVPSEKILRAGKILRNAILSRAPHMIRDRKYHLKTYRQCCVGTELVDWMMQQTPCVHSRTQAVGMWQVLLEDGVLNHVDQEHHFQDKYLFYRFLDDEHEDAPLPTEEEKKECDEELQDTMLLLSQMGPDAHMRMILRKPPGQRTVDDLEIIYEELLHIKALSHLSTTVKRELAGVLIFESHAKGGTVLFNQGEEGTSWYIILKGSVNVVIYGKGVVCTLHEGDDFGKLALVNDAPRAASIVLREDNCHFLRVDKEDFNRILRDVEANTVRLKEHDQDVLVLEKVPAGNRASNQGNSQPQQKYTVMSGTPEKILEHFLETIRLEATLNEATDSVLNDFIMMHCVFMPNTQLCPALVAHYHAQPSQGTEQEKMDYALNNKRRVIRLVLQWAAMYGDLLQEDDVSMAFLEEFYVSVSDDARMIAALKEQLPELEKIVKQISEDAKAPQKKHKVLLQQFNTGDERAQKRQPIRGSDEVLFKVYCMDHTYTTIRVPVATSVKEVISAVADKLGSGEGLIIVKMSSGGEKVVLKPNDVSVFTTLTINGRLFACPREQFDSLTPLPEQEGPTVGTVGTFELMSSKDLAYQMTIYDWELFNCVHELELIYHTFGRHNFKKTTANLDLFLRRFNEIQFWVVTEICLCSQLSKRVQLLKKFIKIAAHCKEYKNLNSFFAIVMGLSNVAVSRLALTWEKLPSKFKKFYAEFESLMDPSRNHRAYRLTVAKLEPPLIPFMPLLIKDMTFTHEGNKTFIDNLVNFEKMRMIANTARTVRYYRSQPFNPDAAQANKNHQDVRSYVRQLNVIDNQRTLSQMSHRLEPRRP
Assay: qHTS for Antagonist of cAMP-regulated guanine nucleotide exchange factor 2 (EPAC2): primary screen; further: nearly all actives have a fitted effect of over 45% in size
Conditions: EPAC2 GEF exchange of Rap1B-BODIPY-GDP, fluorescence; series mostly up to 114 µM; activity, negative = inhibition: at the top concentration
On the % scale 0 is the no-effect control and ±100 the full control effect.

activity, negative = inhibition, inactive:
COc1ccc(NC(=O)C2(C)Cc3c(-c4ccc(C(N)=O)cc4)ccnc3O2)cc1 (stereo not given) -23%
CCCCOCCCNC(=O)C[C@@H]1C[C@@]2(C(=O)OCC)CCCC=C2N(CCC2=CCCCC2)C1=O -26.5%
CCC(CC)C(C(=O)NC1CCCC1)N1CCN(c2cc(C)nc3ccccc23)CC1 (stereo not given) 0.749%
N#CC(C(N)=O)=C1CCC2(CC1)OCCCCO2 -0.483%
CC1CCCC(NC(=O)CN2CCN(Cc3ccc(Cl)cc3)C2=O)C1C (stereo not given) -0.841%
Cc1cccc(C)c1NC(=O)C(c1ccc(C(F)(F)F)cc1)n1c(=O)c(-c2ccco2)nc2ccccc21 (stereo not given) -16.5%
CC(C)OC(=O)Cn1nc(C(F)(F)F)c2c1CCCC2 -0.377%
Cc1ccc(-n2ncc3c2CC(C)(C)CC3NC(=O)CCc2cnn(C)c2)cc1 (stereo not given) -0.921%
C#CCOCCOCCOCCNc1nc(N2CCN(C(=O)C([C@@H](C)CC)n3cc(C(N)COC(=O)C(F)(F)F)nn3)CC2)nc(N2CCN(C(=O)[C@H](CCCCN)n3cc(C(N)CC(C)C)nn3)CC2)n1 (stereo not given in full) 4.15%
COc1ccccc1C(CNC(=O)c1ccc(C)c(S(=O)(=O)N2CCCCC2)c1)N(C)C (stereo not given) -3.77%
COC(=O)C[C@@H]1C=C[C@@H](NS(=O)(=O)c2cccc(OC)c2)[C@@H](CO)O1 -11%
CCC(=O)N1CCc2cc(S(=O)(=O)NC(C(=O)N3CCc4ccccc4C3)C(C)C)ccc21 (stereo not given) 4.59%
CCN(c1ccccc1)S(=O)(=O)c1ccc2[nH]c(=O)[nH]c2c1 -7.42%
CC(C)c1ccc(NC(=O)CCN2C(=O)c3ccc([N+](=O)[O-])cc3C2=O)cc1 4.46%
CCNC(=S)N1CCC(c2nc3cc(C)c(C)cc3[nH]2)CC1 -4.52%
Cc1cc(NC(=O)CN2CCC(O)(c3cccc(F)c3)CC2)no1 -3.78%
COc1ccc(/C=C2\SC(=N)N(c3ccc(F)cc3)C2=O)cc1 0.0047%
CCCCCNC(=O)C(c1ccc(OC)cc1)n1c(=O)c(-c2ccccc2)nc2ccccc21 (stereo not given) -4.54%
O=C(NCCCn1ccnc1)/C(=C\c1ccccc1F)NC(=O)c1ccccc1 -3.25%
O=C(COc1nc2ccccc2nc1N1CCOCC1)NCC(F)(F)F 1.12%
C=CCSC(CC)(CC)C(N)=O 4%
COc1cc(OC)cc(C(=O)Nc2nnc(SCC(=O)NCC3CCCO3)s2)c1 (stereo not given) 7.54%
O=C(Nc1cc(Cl)ccc1N1CCOCC1)c1ccc(N2CCCC2=O)cc1 0.558%
CCC1CCCCN1CCNS(=O)(=O)c1ccc2c(c1)CCN2C(C)=O (stereo not given) -1.86%
Cc1cc(C)nc(SC2CCCCC2NS(=O)(=O)c2ccc(Cl)cc2)n1 (stereo not given) -5.29%
Cc1ccc(C(C(=O)NC2CCCCC2)N(C(=O)c2csnn2)C2CC2)o1 (stereo not given) -3.05%
O=C1Nc2ccccc2-n2nnnc2C1N1CCN(c2cccc(C(F)(F)F)n2)CC1 (stereo not given) -21.8%
N#CCOc1ccc(C2=NO[C@@H]3[C@@H]4C[C@@H]([C@H]5C(=O)N(c6ccc7c(c6)OCO7)C(=O)[C@@H]45)[C@H]23)cc1 -9.46%
COc1ccc(C(O)C(O)(C(=O)OC(C)C)c2ccc(C)cc2)cc1 (stereo not given) -10.2%
O=C(COC(=O)c1cccc(Cl)c1Cl)NC1CCCCCC1 0.941%
Cc1[nH]c2ccccc2c1C(=O)c1cc([C@H](NC(=O)OC(C)(C)C)C(C)C)sc1N -19.1%
CN(CC1CCCO1)S(=O)(=O)c1ccc(C(=O)Nc2ccc([N+](=O)[O-])cc2)cc1 (stereo not given) -8.12%
CCC1Nc2ncnc(N3CCN(c4ccccc4)CC3)c2N(Cc2ccc(Cl)cc2)C1=O (stereo not given) -9.37%
O=C(c1cccc(S(=O)(=O)N2CCCC2)c1)N(Cc1ccco1)C1CCS(=O)(=O)C1 (stereo not given) -2.8%
COC(=O)c1ccc2nc(-c3cccc(Br)c3)c(Cc3ccc(OC)cc3C)n2c1 -6.84%
